Assay results taken from the supplement of paper PMC6555819.

Columns and labels:
Test in all cases: PBM binding z-score (relative to random genomic background probes); higher = stronger binding; sequences stand for … in GC…GCGATTGACAGCGTAGAATGAAGG
[1] = test system: FXR:RXRa (NR concentration 270 nM, RXRa partner concentration 90 nM)
In short: (§1)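 Regression normalization was applied to scanned fluorescence from custom Agilent 4×180K protein-binding microarrays. Before scanning, arrays were incubated 1 h with ligand-free nuclear receptor dimers, and binding was detected with antibodies against each partner (one per run). Binding z-scores use the random background probes as reference.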

[2] = test system: LXRa:RXRa (NR concentration 270 nM, RXRa partner concentration 90 nM)
In short: as §1

[3] = test system: LXRa homodimer (NR concentration 270 nM)
In short: as §1

[4] = test system: LXRb:RXRa (NR concentration 270 nM, RXRa partner concentration 90 nM)
In short: as §1

[5] = test system: LXRb homodimer (NR concentration 270 nM)
In short: as §1

[6] = test system: PPARa:RXRa (NR concentration 270 nM, RXRa partner concentration 90 nM)
In short: as §1

[7] = test system: PPARg:RXRa (NR concentration 180 nM, RXRa partner concentration 90 nM)
In short: as §1

[8] = test system: PPARg:RXRa 270nM:90nM, anti-RXR (NR concentration 270 nM, RXRa partner concentration 90 nM)
In short: as §1

[9] = test system: PPARg:RXRa 30nM:10nM, anti-RXR (NR concentration 30 nM, RXRa partner concentration 10 nM)
In short: as §1

[10] = test system: PPARg:RXRa 90nM:30nM, anti-RXR (NR concentration 90 nM, RXRa partner concentration 30 nM)
In short: as §1

[11] = test system: PPARg:RXRa DBDmut IVT, anti-RXR (DBD mutation: RXRa K156A/R161A, NR concentration 270 nM, RXRa partner concentration 90 nM)
In short: as §1

[12] = test system: PPARg:RXRa IVT, anti-PPARg (NR concentration 270 nM, RXRa partner concentration 90 nM)
In short: as §1

[13] = test system: PPARg DBDmut:RXRa IVT, anti-PPARg (DBD mutation: PPARg1 K132A/R137A, NR concentration 270 nM, RXRa partner concentration 90 nM)
In short: as §1

[14] = test system: PPARg DBDmut IVT, anti-PPARg (DBD mutation: PPARg1 K132A/R137A, NR concentration 270 nM)
In short: as §1

[15] = test system: PPARg homodimer (NR concentration 180 nM)
In short: as §1

[16] = test system: PXR:RXRa (NR concentration 270 nM, RXRa partner concentration 90 nM)
In short: as §1

[17] = test system: PXR homodimer (NR concentration 270 nM)
In short: as §1

[18] = test system: RARa:RXR (NR concentration 270 nM, RXRa partner concentration 90 nM)
In short: as §1

[19] = test system: RARa homodimer (NR concentration 270 nM)
In short: as §1

[20] = test system: RARb:RXRa (NR concentration 270 nM, RXRa partner concentration 90 nM)
In short: as §1

Sequence	PBM binding z-score [1]	PBM binding z-score [2]	PBM binding z-score [3]	PBM binding z-score [4]	PBM binding z-score [5]	PBM binding z-score [6]	PBM binding z-score [7]	PBM binding z-score [8]	PBM binding z-score [9]	PBM binding z-score [10]	PBM binding z-score [11]	PBM binding z-score [12]	PBM binding z-score [13]	PBM binding z-score [14]	PBM binding z-score [15]	PBM binding z-score [16]	PBM binding z-score [17]	PBM binding z-score [18]	PBM binding z-score [19]	PBM binding z-score [20]
AGAACGCGGGCACGCTGAGTTGATAGCAGAGTAG	-0.237	-0.318	-0.326	-0.68	-1.1	-0.532	0.363	-0.844	-0.786	-0.727	0.0817	-0.217	-0.65	-1.15	-0.455	-0.502	-0.289	-0.215	-0.302	0.31
CCTATTAGTTGACCATAAGGGAAACCGAAGCTCG	0.0135	0.118	0.818	0.349	0.904	0.126	0.419	0.639	0.332	0.381	0.672	0.217	0.925	1.02	2.22	0.326	0.761	0.517	2.53	0.497
CCTGCTAGGTCAATGGTCATCTAAAGCAGCTCGC	2.9	2.28	0.085	1.68	0.00102	3.22	4.71	5.48	3.24	5.52	4.11	3.89	-0.358	-0.372	1.1	1.35	-0.609	2.05	-0.14	3.75
ATCTCTAGGTAAAGATAGTTGAGTGAATGCAAAT	0.323	0.358	-0.0172	0.23	0.435	0.437	0.538	0.246	0.222	0.29	2.14	1.82	1.87	0.639	0.295	0.221	0.497	0.592	1.46	-0.0235
AGAATGAGGTTCTACGTAGATCAGGGAAGAAAGT	-0.522	-0.707	-0.69	-0.345	-0.624	-0.336	0.146	-0.165	-0.125	-0.13	0.0808	0.054	0.621	0.606	-0.411	-0.126	0.193	-0.0619	-0.303	-0.407
CTCGAATGGTCGTGCTCAGGTGAGTATACCAAAC	-0.179	-0.419	-0.51	-0.227	-0.231	-0.0651	-0.329	-0.395	-0.488	-0.372	-0.307	0.137	-1.36	0.0362	-1	-0.335	-0.382	0.107	0.169	0.0892
CCTAATAGTTGACCATAAGGGCAACCGAAGCTCG	0.919	0.486	0.29	0.606	0.214	0.827	0.664	0.43	0.117	0.37	-0.0162	0.473	0.327	0.353	1.09	0.821	0.596	1.27	1.46	1.72
CCAACTGGGGCAGAAAGGTTACCATACCATCCGG	0.267	0.782	0.0649	1.12	-0.79	2.53	2.29	2.56	0.915	2.11	3.25	3.34	0.0349	-0.823	0.624	1.1	0.0955	1.98	-0.139	2.03
CCGACTGGGGTATAAGGTTACCATAAGCCAGCCC	0.283	1.57	-0.00996	0.982	-0.761	1.69	1.79	2.38	0.774	2.06	1.17	1.24	-0.919	-1.39	0.667	0.301	-0.29	1.24	0.0701	0.726
CCTTACGGGGCACGAGGTTATAGCACGACGAGCG	0.567	0.879	-0.304	0.509	-0.823	2.26	2.22	2.19	0.265	1.49	1.87	2.38	0.9	-1.3	0.427	0.836	-0.487	1.6	-0.309	1.9
